Experimental data published in the supplement of paper PMC10849652.
The full data set covers some 7,900 targets. This sample favours those with a hit. About 0.6% of all pairs of compound and target were hits. Unmarked numbers belong to inactive results.

What was measured:
Assay in all cases: log2 fold change, soluble protein after heating vs DMSO (PISA); higher = thermal stabilisation; K562 cells, 10 uM, 30 min; active = over 0.2 and 3.5 SD of the protein, either way, in both replicates (recomputed)
[1] = compound: CC1=C(C=C(C=C1)NC(=O)C2=CC(=CC=C2)C(C)(C)C#N)NC3=CC4=C(C=C3)N=CN(C4=O)C
Summary of the method: (§1)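 K562 cells at 2×10^6 cells/mL were exposed to 10 μM compound for 30 min, then aliquots were heated for 3 min across 48°C-58°C, pooled, and extracted in PBS containing 0.5% NP-40 at 4°C. The supernatant after 21,000xg for 90 min was taken as soluble protein and measured by TMTpro 16plex LC-MS/MS with channel sums equalised. Thermal stability is reported relative to control samples, with values from duplicates. Fold changes are given on a log2 scale.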

[2] = compound: CC1=C(C=C(C=C1)NC(=O)C2=CC(=CC=C2)N(C)C)NC(=O)C3=CC=C(C=C3)O
Summary of the method: as §1

[3] = compound: CC1=CC=C(C=C1)SC2=C3C=C(SC3=CN=C2)C(=O)N
Summary of the method: as §1

[4] = compound: CC1=NC(=CC=C1)C2=C(N=C(N2)C(C)(C)C)C3=CC4=NC=CN=C4C=C3
Summary of the method: as §1

Nexturastat A = compound: CCCCN(Cc1ccc(C(=O)NO)cc1)C(=O)Nc1ccccc1 [Nexturastat A]
Summary of the method: as §1

vemurafenib = compound: CCCS(=O)(=O)Nc1ccc(F)c(C(=O)c2c[nH]c3ncc(-c4ccc(Cl)cc4)cc23)c1F [vemurafenib]
Summary of the method: as §1

[5] = compound: CCCS(=O)(=O)Nc1ccc(F)c(C(=O)c2c[nH]c3ncc(Cl)cc23)c1F
Summary of the method: as §1

[6] = compound: CCCc1cc(C)[nH]c(=O)c1CNC(=O)c1cc(-c2ccnc(N3CCN(C)CC3)c2)cc2c1cnn2C(C)C
Summary of the method: as §1

givinostat = compound: CCN(CC)Cc1ccc2cc(COC(=O)Nc3ccc(C(=O)NO)cc3)ccc2c1 [givinostat]
Summary of the method: as §1

barasertib = compound: CCN(CCCOc1ccc2c(Nc3cc(CC(=O)Nc4cccc(F)c4)[nH]n3)ncnc2c1)CCOP(=O)(O)O [barasertib]
Summary of the method: as §1

[7] = compound: CC[C@@H]1C(=O)N(C)c2cnc(Nc3ccc(C(=O)NC4CCN(C)CC4)cc3OC)nc2N1C1CCCC1
Summary of the method: as §1

volasertib = compound: CC[C@@H]1C(=O)N(C)c2cnc(Nc3ccc(C(=O)N[C@H]4CC[C@H](N5CCN(CC6CC6)CC5)CC4)cc3OC)nc2N1C(C)C [volasertib]
Summary of the method: as §1

[8] = compound: CC[C@H](C)N1C=C(C2=C(C=C(C=C21)C3=CN=C(C=C3)N4CCNCC4)C(=O)NCC5=C(C=C(NC5=O)C)C)C
Summary of the method: as §1

epoxomicin = compound: CC[C@H](C)[C@@H](C(=O)N[C@@H]([C@@H](C)O)C(=O)N[C@@H](CC(C)C)C(=O)[C@]1(CO1)C)NC(=O)[C@H]([C@@H](C)CC)N(C)C(=O)C [epoxomicin]
Summary of the method: as §1

[9] = compound: CCn1c(C(=O)N(C2CC2)C2CC2)cc2c3c(ncn3C)c(Nc3cc(C)n(C)n3)nc21
Summary of the method: as §1

[10] = compound: CCn1cc(-c2ccnc3[nH]c(-c4cccc(CN(C)C)c4)cc23)c(-c2ccc(NC(=O)N(C)C)cc2)n1
Summary of the method: as §1

[11] = compound: CN(C)CC(=O)Nc1ccc2[nH]c(=O)c3ccccc3c2c1
Summary of the method: as §1

rosiglitazone = compound: CN(CCOC1=CC=C(C=C1)C[C@H]2C(=O)NC(=O)S2)C3=CC=CC=N3 (racemic) [rosiglitazone]
Summary of the method: as §1

[12] = compound: CN1C2=C(C3=C1C(=O)N(N=C3)CC4=CC(=CC=C4)N)SC(=C2)S(=O)C
Summary of the method: as §1

[13] = compound: CN1CCC(CNc2ccc3ncc(-c4cccc(OC(F)(F)F)c4)n3n2)CC1
Summary of the method: as §1

UniProt Q86WC4, sequence (Q86WC4 whole entry, looked up): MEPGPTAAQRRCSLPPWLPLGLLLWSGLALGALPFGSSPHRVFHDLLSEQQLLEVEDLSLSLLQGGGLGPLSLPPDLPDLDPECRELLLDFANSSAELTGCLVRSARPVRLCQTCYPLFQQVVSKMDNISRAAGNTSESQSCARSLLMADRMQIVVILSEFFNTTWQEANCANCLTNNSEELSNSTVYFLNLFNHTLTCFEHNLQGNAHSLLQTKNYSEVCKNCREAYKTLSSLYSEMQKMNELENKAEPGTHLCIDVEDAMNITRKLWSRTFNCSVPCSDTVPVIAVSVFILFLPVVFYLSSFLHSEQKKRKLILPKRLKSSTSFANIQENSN
UniProt O43847, sequence (O43847 whole entry, looked up): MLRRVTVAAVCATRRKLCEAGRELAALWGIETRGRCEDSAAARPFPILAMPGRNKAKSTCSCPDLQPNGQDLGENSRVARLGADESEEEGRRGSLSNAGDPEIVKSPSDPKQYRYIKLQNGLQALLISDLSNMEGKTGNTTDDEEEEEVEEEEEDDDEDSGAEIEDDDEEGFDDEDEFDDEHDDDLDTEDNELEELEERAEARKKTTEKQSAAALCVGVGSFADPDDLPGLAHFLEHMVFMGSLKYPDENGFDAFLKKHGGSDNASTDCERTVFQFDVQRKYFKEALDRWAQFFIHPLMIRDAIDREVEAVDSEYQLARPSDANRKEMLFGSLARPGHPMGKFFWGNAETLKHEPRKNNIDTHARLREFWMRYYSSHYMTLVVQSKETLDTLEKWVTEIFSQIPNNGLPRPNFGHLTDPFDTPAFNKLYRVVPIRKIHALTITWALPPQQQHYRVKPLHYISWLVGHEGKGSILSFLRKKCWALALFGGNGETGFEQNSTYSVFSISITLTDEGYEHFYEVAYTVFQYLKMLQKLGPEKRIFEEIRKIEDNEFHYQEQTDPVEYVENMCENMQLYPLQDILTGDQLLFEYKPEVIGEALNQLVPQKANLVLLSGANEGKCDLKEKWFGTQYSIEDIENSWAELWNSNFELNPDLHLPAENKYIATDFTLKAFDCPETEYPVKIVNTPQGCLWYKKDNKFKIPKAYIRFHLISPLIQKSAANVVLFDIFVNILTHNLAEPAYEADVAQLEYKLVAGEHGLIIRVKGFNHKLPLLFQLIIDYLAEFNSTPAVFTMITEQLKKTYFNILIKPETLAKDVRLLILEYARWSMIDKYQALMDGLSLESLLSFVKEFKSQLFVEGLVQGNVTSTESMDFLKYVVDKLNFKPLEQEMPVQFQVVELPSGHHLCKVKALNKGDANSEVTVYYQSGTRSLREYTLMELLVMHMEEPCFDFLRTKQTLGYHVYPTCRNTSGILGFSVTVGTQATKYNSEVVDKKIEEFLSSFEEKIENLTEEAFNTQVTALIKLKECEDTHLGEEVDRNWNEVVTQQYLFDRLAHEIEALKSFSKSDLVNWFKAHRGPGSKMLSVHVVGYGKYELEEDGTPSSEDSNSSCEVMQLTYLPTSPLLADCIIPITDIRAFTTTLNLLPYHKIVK
UniProt P49914, sequence (P49914 whole entry, looked up): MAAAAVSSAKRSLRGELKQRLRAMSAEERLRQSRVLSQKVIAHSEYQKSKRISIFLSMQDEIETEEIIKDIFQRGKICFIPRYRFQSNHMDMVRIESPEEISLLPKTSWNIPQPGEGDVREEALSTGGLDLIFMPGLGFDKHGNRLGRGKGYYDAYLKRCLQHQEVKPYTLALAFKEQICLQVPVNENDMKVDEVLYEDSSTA
UniProt Q9H081, sequence (Q9H081 whole entry, looked up): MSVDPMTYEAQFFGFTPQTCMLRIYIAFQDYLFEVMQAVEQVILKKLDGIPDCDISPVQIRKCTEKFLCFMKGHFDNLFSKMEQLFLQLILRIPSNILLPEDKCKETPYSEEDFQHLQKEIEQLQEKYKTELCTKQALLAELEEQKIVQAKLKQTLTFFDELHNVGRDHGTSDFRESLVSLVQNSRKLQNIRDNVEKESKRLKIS
UniProt Q8WV92, sequence (Q8WV92 whole entry, looked up): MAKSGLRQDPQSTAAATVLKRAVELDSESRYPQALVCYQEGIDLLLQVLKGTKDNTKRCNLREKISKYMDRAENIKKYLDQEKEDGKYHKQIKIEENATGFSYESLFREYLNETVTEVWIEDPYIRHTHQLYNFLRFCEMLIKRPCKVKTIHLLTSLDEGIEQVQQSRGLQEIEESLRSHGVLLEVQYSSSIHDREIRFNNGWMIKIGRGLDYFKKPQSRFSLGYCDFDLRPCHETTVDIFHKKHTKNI
UniProt P55209, sequence (P55209 whole entry, looked up): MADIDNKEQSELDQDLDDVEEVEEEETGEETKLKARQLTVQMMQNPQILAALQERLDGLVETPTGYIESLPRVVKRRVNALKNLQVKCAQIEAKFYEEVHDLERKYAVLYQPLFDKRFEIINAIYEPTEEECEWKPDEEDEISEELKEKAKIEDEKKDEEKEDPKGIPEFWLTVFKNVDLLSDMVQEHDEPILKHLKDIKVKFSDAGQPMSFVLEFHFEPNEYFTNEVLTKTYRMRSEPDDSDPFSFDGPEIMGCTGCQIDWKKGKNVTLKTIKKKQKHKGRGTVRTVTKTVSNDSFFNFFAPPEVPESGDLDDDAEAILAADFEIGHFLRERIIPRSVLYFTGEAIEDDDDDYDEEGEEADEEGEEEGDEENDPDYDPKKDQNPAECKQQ
UniProt Q15014, sequence (Q15014 whole entry, looked up): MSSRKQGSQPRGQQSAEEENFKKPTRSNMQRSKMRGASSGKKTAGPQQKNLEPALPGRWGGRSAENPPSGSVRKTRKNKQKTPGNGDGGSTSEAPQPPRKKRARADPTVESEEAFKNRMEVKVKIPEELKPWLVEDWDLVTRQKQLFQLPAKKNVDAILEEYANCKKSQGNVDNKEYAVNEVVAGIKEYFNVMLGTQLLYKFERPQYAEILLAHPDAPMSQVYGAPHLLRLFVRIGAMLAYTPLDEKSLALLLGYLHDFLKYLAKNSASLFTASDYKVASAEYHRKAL
UniProt O43809, sequence (O43809 whole entry, looked up): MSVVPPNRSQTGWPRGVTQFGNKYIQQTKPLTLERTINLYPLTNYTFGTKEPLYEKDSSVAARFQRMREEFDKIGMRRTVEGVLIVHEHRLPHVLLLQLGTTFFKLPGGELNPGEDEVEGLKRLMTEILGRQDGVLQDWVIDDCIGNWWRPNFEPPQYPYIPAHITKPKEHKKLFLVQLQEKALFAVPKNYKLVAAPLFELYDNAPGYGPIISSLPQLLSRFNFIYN
UniProt O60934, sequence (O60934 whole entry, looked up): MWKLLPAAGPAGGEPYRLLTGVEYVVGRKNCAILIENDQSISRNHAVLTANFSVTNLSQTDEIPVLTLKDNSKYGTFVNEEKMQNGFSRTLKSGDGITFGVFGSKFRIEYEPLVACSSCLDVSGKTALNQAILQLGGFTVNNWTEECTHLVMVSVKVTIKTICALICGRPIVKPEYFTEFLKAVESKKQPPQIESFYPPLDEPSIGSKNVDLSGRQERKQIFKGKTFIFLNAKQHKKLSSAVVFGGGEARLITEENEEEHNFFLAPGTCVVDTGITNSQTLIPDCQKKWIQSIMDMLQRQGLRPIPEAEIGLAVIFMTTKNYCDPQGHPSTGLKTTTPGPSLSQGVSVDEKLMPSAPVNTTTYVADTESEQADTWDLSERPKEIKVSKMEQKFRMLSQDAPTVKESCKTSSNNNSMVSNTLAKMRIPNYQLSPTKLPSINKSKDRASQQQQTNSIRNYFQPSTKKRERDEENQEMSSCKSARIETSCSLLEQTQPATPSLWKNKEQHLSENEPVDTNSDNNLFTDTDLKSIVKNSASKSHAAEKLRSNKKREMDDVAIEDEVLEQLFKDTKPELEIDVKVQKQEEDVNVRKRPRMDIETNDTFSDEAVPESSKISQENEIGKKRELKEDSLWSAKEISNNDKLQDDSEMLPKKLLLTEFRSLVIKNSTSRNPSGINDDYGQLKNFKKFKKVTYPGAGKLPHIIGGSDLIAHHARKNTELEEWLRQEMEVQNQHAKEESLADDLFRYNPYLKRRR
UniProt Q9H1E3, sequence (Q9H1E3 whole entry, looked up): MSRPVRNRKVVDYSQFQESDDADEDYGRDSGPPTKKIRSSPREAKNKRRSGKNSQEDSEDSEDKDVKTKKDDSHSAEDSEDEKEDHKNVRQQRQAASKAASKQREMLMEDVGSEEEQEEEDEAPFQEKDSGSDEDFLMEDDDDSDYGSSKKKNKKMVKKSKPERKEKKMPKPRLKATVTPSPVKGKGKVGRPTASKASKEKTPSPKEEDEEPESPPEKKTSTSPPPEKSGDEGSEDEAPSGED
UniProt Q16795, sequence (Q16795 whole entry, looked up): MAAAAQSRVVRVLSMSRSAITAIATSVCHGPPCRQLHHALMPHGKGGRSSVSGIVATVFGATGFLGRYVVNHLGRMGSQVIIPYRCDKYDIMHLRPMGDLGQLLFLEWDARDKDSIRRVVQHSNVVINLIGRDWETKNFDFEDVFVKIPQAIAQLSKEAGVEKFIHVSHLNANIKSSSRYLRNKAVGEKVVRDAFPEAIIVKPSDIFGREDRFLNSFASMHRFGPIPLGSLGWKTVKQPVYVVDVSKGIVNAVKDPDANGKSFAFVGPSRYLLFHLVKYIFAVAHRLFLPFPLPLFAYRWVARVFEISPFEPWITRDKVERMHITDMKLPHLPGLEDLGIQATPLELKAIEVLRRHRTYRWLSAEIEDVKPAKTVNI
UniProt Q9NRP0, sequence (Q9NRP0 whole entry, looked up): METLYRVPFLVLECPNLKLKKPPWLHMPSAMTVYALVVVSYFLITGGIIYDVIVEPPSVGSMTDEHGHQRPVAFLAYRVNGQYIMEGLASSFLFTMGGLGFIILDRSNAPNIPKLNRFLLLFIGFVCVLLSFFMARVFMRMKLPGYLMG

Row | Target | log2 fold change [1] | log2 fold change [2] | log2 fold change [3] | log2 fold change [4] | log2 fold change (Nexturastat A) | log2 fold change (vemurafenib) | log2 fold change [5] | log2 fold change [6] | log2 fold change (givinostat) | log2 fold change (barasertib) | log2 fold change [7] | log2 fold change (volasertib) | log2 fold change [8] | log2 fold change (epoxomicin) | log2 fold change [9] | log2 fold change [10] | log2 fold change [11] | log2 fold change (rosiglitazone) | log2 fold change [12] | log2 fold change [13]
1 | MITD1 (UniProt Q8WV92) | -0.124 | 0.072 | -0.043 | -0.043 | -0.026 | 0.069 | 0 | -0.093 | -0.047 | 0.042 | -0.16 | -0.266 | 0.077 | 0.147 | 0.117 | 0.057 | 0.049 | -0.016 | 0.079 | -0.365
2 | MRPS9 (UniProt P82933) | 0.053 | -0.025 | -0.029 | 0.02 | 0.057 | -0.043 | 0.053 | -0.019 | 0.026 | -0.043 | 0.094 | 0.109 | 0.076 | -0.009 | -0.082 | 0.027 | -0.004 | 0.012 | 0.071 | 0.001
3 | MIS12 (UniProt Q9H081) | -0.008 | -0.141 | -0.004 | 0.044 | 0.056 | 0.074 | -0.002 | 0.023 | 0.102 | 0.049 | -0.072 | -0.36 (active) | 0.012 | 0.026 | -0.034 | -0.007 | 0.055 | 0.04 | -0.107 | -0.039
4 | NRDC isoform 2 (UniProt O43847) | 0.001 | -0.053 | 0.01 | 0.03 | 0 | 0.047 | 0.051 | 0.021 | 0.017 | 0.037 | -0.18 | -0.371 (active) | 0.069 | 0.038 | -0.067 | -0.087 | 0.055 | 0.073 | 0 | -0.087
5 | NAP1L1 (UniProt P55209) | 0.042 | 0.005 | -0.002 | 0.035 | -0.003 | 0.04 | 0.011 | 0.028 | -0.08 | 0.061 | -0.112 | -0.237 (active) | 0.005 | 0.048 | 0.007 | -0.008 | 0.013 | 0.014 | 0.003 | -0.038
6 | MKRN2 (UniProt Q9H000) | 0.147 | 0.059 | -0.002 | 0.086 | 0.091 | 0.095 | 0.035 | -0.045 | 0.083 | -0.098 | -0.08 | -0.633 (active) | 0.106 | -0.068 | -0.064 | 0.193 | 0.126 | 0.063 | 0.152 | 0.082
7 | NBN (UniProt O60934) | 0.017 | -0.008 | -0.01 | 0.014 | -0.03 | 0.081 | 0.047 | 0.04 | 0.054 | 0.022 | -0.072 | -0.219 (active) | 0.031 | 0.073 | -0.038 | 0.002 | 0.061 | 0.034 | -0.043 | -0.116
8 | MORF4L2 (UniProt Q15014) | -0.004 | -0.061 | -0.015 | -0.083 | 0.129 | 0.009 | 0.036 | 0.038 | -0.007 | -0.03 | 0.074 | 0.023 | 0.014 | 0.085 | 0.014 | 0.075 | -0.125 | -0.051 | 0.12 | 0.076
9 | OSTM1 (UniProt Q86WC4) | -0.051 | -0.047 | 0 | 0.056 | -0.033 | 0.017 | 0.093 | -0.03 | 0.146 | -0.023 | -0.216 | -0.169 | 0.058 | 0.107 | -0.12 | -0.215 | -0.072 | 0.004 | 0.035 | -0.064
10 | NDUFA9 (UniProt Q16795) | 0.023 | -0.036 | 0.019 | 0.04 | -0.095 | 0.009 | 0.039 | -0.044 | 0.041 | 0.026 | -0.082 | -0.26 (active) | 0.073 | 0.03 | -0.029 | -0.053 | 0.035 | 0.064 | -0.017 | -0.367 (active)
11 | NUCKS1 (UniProt Q9H1E3) | -0.036 | 0.065 | -0.014 | 0.044 | -0.061 | 0.017 | -0.061 | -0.076 | -0.004 | 0.008 | -0.061 | -0.012 | -0.028 | 0.016 | 0.033 | 0.014 | -0.073 | 0.001 | -0.043 | -0.083
12 | NUDT21 (UniProt O43809) | 0.052 | 0.077 | -0.007 | 0.019 | 0 | 0.02 | -0.053 | -0.013 | -0.033 | -0.023 | 0.036 | 0.074 | -0.033 | -0.107 | -0.02 | 0.038 | -0.041 | -0.028 | -0.013 | 0.064
13 | OSTC (UniProt Q9NRP0) | 0.001 | 0.001 | 0.047 | 0.058 | -0.114 | -0.115 | 0.068 | -0.058 | 0.076 | 0.061 | -0.01 | -0.141 | 0.011 | -0.073 | 0.006 | 0.039 | 0.073 | 0.048 | -0.129 | -0.053
14 | PAAF1 (UniProt Q9BRP4) | -0.026 | -0.005 | 0.016 | 0.003 | -0.035 | -0.028 | 0.019 | -0.038 | 0.023 | 0.021 | 0.006 | -0.034 | -0.021 | -0.275 (active) | 0.005 | -0.051 | -0.009 | 0.039 | -0.07 | -0.039
15 | MRPS25 (UniProt P82663) | 0.033 | -0.009 | 0.085 | 0.078 | 0.012 | -0.089 | 0.078 | -0.082 | 0.049 | -0.02 | 0.031 | -0.057 | 0.145 | -0.126 | -0.091 | -0.295 | -0.056 | -0.042 | 0.074 | 0.036
16 | MTHFS (UniProt P49914) | 0.047 | -0.054 | -0.01 | 0.047 | -0.005 | -0.017 | 0.01 | -0.041 | -0.063 | 0.009 | 0.082 | 0.236 (active) | 0.034 | 0.11 | 0.031 | 0.02 | 0.034 | 0.046 | -0.022 | -0.019
